Screening results from PubChem.
Compounds with a hit are over-represented: about 3.8% of the library has one in this group of screens.
ATXN2 expr inh = Primary qHTS for Inhibitors of ATXN expression; AID 1745845, 2022; HEK-293 ATXN2-luciferase reporter, luminescence, 24 h; Potency, µM (doses to about 57 µM), actives largely listed as inhibitors; 360,000 compounds, 0.72% hits; further: nearly all actives have a fitted effect of over 55% in size
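ATXN2-luciferase reporter cells (luciferase flanked by upstream and downstream ATXN2 gene portions) were treated 24 h at 37 °C with compounds at up to 57 uM. SteadyGlo luminescence gave expression; GF-AFC fluorescence gave viability.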
HT1080NT lethal = qHTS for induction of synthetic lethality in tumor cells producing 2HG: qHTS for the HT-1080-NT fibrosarcoma cell line. HT-1080-NT fibrosarcoma viability, CellTiter-Glo ATP luminescence, 48 h. Potency, µM (doses to about 46.1 µM), actives largely listed as cytotoxic. 360,000 compounds, 1.6% hits;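 further: NT is the 2HG producing partner of a matched IDH1 knockdown line; nearly all actives have a fitted effect of over 55% in size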
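Viability of the 2HG-overproducing fibrosarcoma line after 48 hours of compound exposure at 37 degrees C was determined by luminescence with CellTiter-Glo, and concentration-effect curves were then fitted and categorized.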
S2 tox = Viability Counterscreen for Primary qHTS for Inhibitors of ATXN expression; S2 cells (HEK-293 line with an ATXN2-luciferase reporter) viability, CellTiter-Fluor protease fluorescence, 24 h; AID 651635, 2014; 400,000 compounds, 0.49% hits; Potency, µM (series often up to 56.7 µM), most hits filed as cytotoxic; further: nearly all actives have a fitted effect of over 40% in size
TGFb inhibitor = qHTS for Inhibitors of TGF-b. HepG2 CAGA-GFP TGF-b/SMAD3 reporter, GFP fluorescence, 18 h; TGF-beta stimulated, 500 pg/mL final. AID 588855, 2011. 410,000 compounds, 1.2% hits. Potency, µM (titrated, usually from 46.1 µM), most hits filed as inhibitors; further: nearly all actives have a fitted effect of over 65% in size
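Smad-responsive CAGA-GFP expression was quantified in HEPG2 cells exposed to compounds and 500 pg/mL final TGF-beta for 18 h at 37 degrees C; unstimulated wells defined full inhibition.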
HepG2 viability = qHTS for Inhibitors of TGF-b: Cytotox Counterscreen | 410,000 compounds, 0.76% hits | Potency, µM (series often up to 46.1 µM), hits mostly cytotoxic | AID 588856, 2011 | HepG2 CAGA-GFP viability, ATP luminescence, 18 h
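CellTiter-Glo luminescence gave cytotoxicity after 18 hours at 37 degrees C. The cells were HepG2 CAGA-GFP in 1% FBS DMEM, stimulated with 500 pg/mL TGF-beta after compound addition. %Activity was normalised to no-cell wells (complete cell-killing) and DMSO (no toxicity), and curves were fitted and classified.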
HT1080 IDH1KD tx = qHTS for induction of synthetic lethality in tumor cells producing 2HG: qHTS for the HT-1080-IDH1KD cell line. HT-1080 IDH1 knockdown viability, ATP luminescence, 48 h. Potency, µM (titrated, usually from 46.1 µM), usual class: cytotoxic. 360,000 compounds, 2% hits. AID 686971, 2013
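Knockdown cells (IDH1KD HT-1080) received compounds 2 h after plating at 750 cells/well and were kept 48 h at 37 °C in 5% FBS RPMI. A CellTiter-Glo luminescence read gave % activity for curve fitting.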
Numbers stand for hits; [ ] = remark or other dose. The call rests on the fitted dose curve; in most records, active means well fitted curve in the direction sought with a large enough effect; inconclusive means small, poorly fitted or top-dose-only effect, or another doubt; inactive means no such curve, though single readings can be large; an effect the other way counts as inactive or inconclusive.

What do the screens show for `COc1ccccc1C1C2=C(N=C3SCC(=O)N31)c1ccccc1CC2` (stereo unspecified)?
ATXN2 expr inh: inactive; HT1080NT lethal: inactive; S2 tox: inconclusive; TGFb inhibitor: inactive; HepG2 viability: inactive; HT1080 IDH1KD tx: inactive[9.24 µM]

How did C=C(c1ccc2nc(NC(=O)OC)[nH]c2c1)c1cccs1 do in these assays?
ATXN2 expr inh: inactive; HT1080NT lethal: 1µM; S2 tox: inconclusive; TGFb inhibitor: inconclusive; HepG2 viability: inactive; HT1080 IDH1KD tx: 0.73µM

What do the screens show for `CCNC(=O)CC1C(=O)N(c2ccc(C)cc2)C(=O)N1Cc1ccc(C)cc1` (stereo unspecified)?
ATXN2 expr inh: inactive; S2 tox: inactive; TGFb inhibitor: inactive; HepG2 viability: inactive

What do the screens show for `COc1ccccc1NC(=O)/C(C#N)=C/C=C/c1ccco1`?
ATXN2 expr inh: inactive; HT1080NT lethal: 1.8µM; S2 tox: inactive; TGFb inhibitor: inactive; HepG2 viability: inactive; HT1080 IDH1KD tx: 1.4µM

How did COc1ccc(-c2csc3ncnc(Sc4nnnn4C)c23)cc1 do in these assays?
ATXN2 expr inh: 20µM; S2 tox: inconclusive; TGFb inhibitor: 18µM; HepG2 viability: inactive

How did Nc1ccccc1NC(=O)c1ccc(CNc2nccc(-c3cccnc3)n2)cc1 do in these assays?
ATXN2 expr inh: inactive

Results for CC1CC2(CCCC2)Nc2ccc(F)cc21 (stereo unspecified) ?
ATXN2 expr inh: inactive; HT1080NT lethal: inactive; S2 tox: inactive; TGFb inhibitor: inactive; HepG2 viability: inactive; HT1080 IDH1KD tx: inactive

Results for CCN1C(=O)C(CC(=O)Nc2ccc(OC)cc2)N(CCc2ccc(F)cc2)C1=S (stereo unspecified) ?
ATXN2 expr inh: inconclusive; HT1080NT lethal: inconclusive; S2 tox: inactive; TGFb inhibitor: inconclusive; HepG2 viability: inactive; HT1080 IDH1KD tx: inconclusive

How did NC(Cc1ccc(Cl)cc1)c1csc(NC(=O)Nc2ccccc2)n1 (stereo unspecified) do in these assays?
ATXN2 expr inh: inconclusive; HT1080NT lethal: 23µM; S2 tox: inconclusive; TGFb inhibitor: 16µM; HepG2 viability: 16µM; HT1080 IDH1KD tx: 18µM

What do the screens show for `CCOC(=O)COc1ccc2ccccc2c1/C=C/[N+](=O)[O-]`?
ATXN2 expr inh: inconclusive; HT1080NT lethal: 7.3µM; S2 tox: 14µM; TGFb inhibitor: 5µM; HepG2 viability: 5.6µM; HT1080 IDH1KD tx: 4.1µM

What do the screens show for `CCCCS(=O)(=O)c1oc(-c2ccc(F)cc2)nc1S(=O)(=O)c1ccccc1`?
TGFb inhibitor: 2.8µM; HepG2 viability: 5.6µM

What do the screens show for `Cc1ccc(S(=O)(=O)N2CCCCC2)cc1NC(=O)COC(=O)c1cccc(O)c1`?
HT1080NT lethal: inactive; S2 tox: inactive; TGFb inhibitor: inactive; HepG2 viability: 11.2µM; HT1080 IDH1KD tx: inactive

Results for O=C(COc1nsnc1N1CCOCC1)N/N=C/c1ccccc1O ?
ATXN2 expr inh: inconclusive; HT1080NT lethal: inconclusive; S2 tox: inactive; TGFb inhibitor: inactive; HepG2 viability: inactive; HT1080 IDH1KD tx: 14.6µM

How did COc1ccc(-c2n[nH]c(C)c2-c2ccc(Cl)cc2)c(O)c1 do in these assays?
ATXN2 expr inh: inactive; HT1080NT lethal: 21µM; S2 tox: inactive; TGFb inhibitor: inconclusive; HepG2 viability: inactive; HT1080 IDH1KD tx: 21µM

Results for CC[C@H](CC[C@@H](C)[C@H]1CC[C@H]2[C@@H]3CC=C4C[C@@H](O)CC[C@]4(C)[C@@H]3CC[C@]12C)C(C)C ?
ATXN2 expr inh: inactive

What do the screens show for `COC(=O)c1ccc(OCC(O)CN2CCc3cc(OC)c(OC)cc3C2c2ccccc2)cc1` (stereo unspecified)?
ATXN2 expr inh: inactive; HT1080NT lethal: inconclusive; S2 tox: inactive; TGFb inhibitor: inconclusive; HepG2 viability: inactive; HT1080 IDH1KD tx: 16µM
